Marburg entry inh: blocks Marburg virus binding to or entry into cells; Marburg virus pseudotyped entry inhibition, cell reporter; Potency, µM (titrated, usually from 37.8 µM), actives largely listed as inhibitors; 1.8% of 300,000 active; AID 540276; calls by dose curve; tested in HEK293 cells
SARS PLP yeast: SARS-CoV PLP inhibition in yeast. S. cerevisiae expressing SARS-CoV PLpro, growth rescue. Potency, µM (titrated, usually from 32.9 µM), most hits filed as activators. 0.19% of 330,000 active. AID 485353; calls by dose curve; also: nearly all actives have a fitted effect of over 55% in size
HCV inh: blocks hepatitis C virus. Potency, µM (top dose mostly 41.8 µM), hits mostly inhibitors. 3.4% of 340,000 active. Huh7.5.1 HCVcc-Cre infection, luciferase reporter, 44 h; active = well fitted inhibition curve with a large enough effect; inconclusive = small, poorly fitted or top-dose-only effect, or another doubt; inactive = no such curve, though single readings can be large or run the other way
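Whole-lifecycle infectious HCVcc-Cre system; cells 1,000/well, compound then virus (~0.5 moi) added 4 h after plating, 44 h culture. Luciferase read 15 sec following 15 min substrate incubation, room temp.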
Lassa entry inh: inhibitors of Lassa virus binding or cell entry; Lassa virus pseudotype entry inhibition, cell reporter; Potency, µM (titrated, usually from 37.9 µM), actives largely listed as inhibitors; 1.2% of 300,000 active; AID 540256; calls by dose curve; tested in HEK293 cells; also: nearly all actives have a fitted effect of over 50% in size
FMDV antiviral: blocks foot and mouth disease virus. FMDV antiviral cell-based qHTS. Potency, µM (doses to about 57.9 µM), actives largely listed as inhibitors. 1.2% of 410,000 active; calls by dose curve; tested in HEK293T cells; also: read-out not given here; nearly all actives have a fitted effect of over 45% in size
HCMV inh: inhibitors of human cytomegalovirus. HFF cells, HCMV-luciferase reporter, 72 h; hits give low values. AID 1259415. 4.5% of 410,000 active. activity change, negative = inhibition, % at 57.5 µM; in the data active = activity change below about -60%; inconclusive = no clear call, values can overlap the other calls; inactive = above about -39%
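Luciferase read-out from HCMV-luciferase-infected HFFs (MOI 1 PFU/cell) 72 h post infection at 37C; compounds added after 16 h cell attachment; activity normalized between buffer-only basal and Salinomycin (10uM) inhibitor controls.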
Each line names hits and unclear results; the compound was inactive in the other large screens. This is a sample that favours compounds with a hit; in the whole collection about 8% have one here.

CN(C)CCCOc1ccc2c(c1)Sc1ccccc1CC2=O	Marburg entry inh inconclusive, HCV inh 10µM
COc1ccc(C(=O)Nc2nc3ccc(S(=O)(=O)N4CCCC4)cc3s2)cc1	none (no result: Marburg entry inh, SARS PLP yeast, HCV inh)
NC(=O)COC(=O)c1ccc(-c2ccccc2)cc1	HCMV inh -62
COc1cccc(/C(C#N)=C/c2c(-c3ccc(Cl)cc3)nc3c(C)cccn23)c1	Marburg entry inh inconclusive, HCV inh 11.2µM, Lassa entry inh inconclusive, HCMV inh inconclusive
Cc1cccc2nc3ccccc3cc12	none (no result: SARS PLP yeast)
COC(=O)[C@@]1(Cc2ccc(OC)cc2)[C@H]2c3cc(C(=O)N(C)C)n(Cc4ccc(OC(F)(F)F)cc4)c3C[C@H]2CN1C(=O)c1ccccc1	Marburg entry inh 9.2µM, HCV inh inconclusive, Lassa entry inh inconclusive (no result: HCMV inh)
O=C(Nc1ccccc1)N1CCN(C(=O)c2nsc3ccccc23)CC1	HCMV inh active (no result: Marburg entry inh, SARS PLP yeast, HCV inh)
CCCCCCN1C[C@@H](n2cc(COC(=O)c3ccccc3)nn2)[C@H](O)C[C@@H]1c1ccc(Cl)cc1	HCMV inh -101 (no result: Marburg entry inh, SARS PLP yeast, HCV inh, Lassa entry inh)
COc1ccccc1NC(=S)N(Cc1ccco1)Cc1cc2cccc(C)c2[nH]c1=O	Marburg entry inh inconclusive, HCV inh inconclusive
Cc1cc(N2CCN(Cc3nc(-c4ccc(F)cc4)oc3C)CC2)cc(C)n1	HCV inh inconclusive, HCMV inh inconclusive (no result: Marburg entry inh, Lassa entry inh)
COc1ccc2c(c1)C[C@@H](C)O[C@]21C(=O)Nc2ccccc21	none (no result: SARS PLP yeast, HCV inh, Lassa entry inh, FMDV antiviral, HCMV inh)
CC(C)COc1ccc(Nc2ncnc3ccc(Br)cc23)cc1	none (no result: SARS PLP yeast, HCV inh)
CCc1ccc(-c2nc(CSCC(=O)N3CCN(c4ccccn4)CC3)c(C)o2)cc1	HCV inh 16µM, Lassa entry inh inconclusive, FMDV antiviral 20µM
N/C(=N\OC(=O)Cc1ccccc1[N+](=O)[O-])c1ccncc1	Marburg entry inh inconclusive, HCMV inh -61.1
Cc1ccnc(NC(c2ccsc2)c2ccc3ccc(C)nc3c2O)c1 (stereo not given)	Marburg entry inh inconclusive
CCN1C(=O)NC(c2cccs2)C(C(=O)OC)=C1C (stereo not given)	none (no result: SARS PLP yeast, HCV inh, Lassa entry inh, FMDV antiviral, HCMV inh)
Cc1ccc(N(C)C(=O)c2cnc(N3CCOCC3)c3ccccc23)cc1C	Lassa entry inh inconclusive (no result: Marburg entry inh, SARS PLP yeast, HCV inh)
Cc1ccccc1NC(=O)CN1C(=O)CCn2nc(-c3cccn3C)cc21	none (no result: Marburg entry inh, SARS PLP yeast, HCV inh)
CC(C)CNS(=O)(=O)c1cc(C(=O)OCC(=O)c2ccc3c(c2)OCCO3)c(Cl)cc1Cl	Marburg entry inh inconclusive, Lassa entry inh inconclusive, FMDV antiviral inconclusive
COc1ccc(-n2c(O)c(C(C)=NCCCn3ccnc3)c(=O)[nH]c2=O)cc1	Marburg entry inh inconclusive, Lassa entry inh inconclusive, HCMV inh -65.8
CC(=O)c1ccc(NC(=S)N2CCCC(C(F)(F)F)C2)cc1 (stereo not given)	none
Cc1sc2ncnc(NCC(O)c3ccc([N+](=O)[O-])cc3)c2c1C (stereo not given)	Marburg entry inh inconclusive, HCV inh 11µM, Lassa entry inh inconclusive, FMDV antiviral inconclusive, HCMV inh -79
Cc1ccc(C(=O)NCc2ccccc2)cc1NC(=O)c1nsc2ccccc12	none (no result: Marburg entry inh, SARS PLP yeast, HCV inh)
COc1cc(/C=C2\CC(C(C)(C)C)C/C(=C\c3cc(OC)c(OC)c(OC)c3)C2=O)cc(OC)c1OC (stereo not given)	HCV inh 2.5µM, FMDV antiviral 14µM, HCMV inh -98 (no result: Marburg entry inh, Lassa entry inh)
CCOC(=O)c1cc(-c2ccccc2)n(CCCC(=O)Nc2cccc(Cl)c2C)c1C	Lassa entry inh inconclusive (no result: Marburg entry inh, SARS PLP yeast, HCV inh)
COc1cccc(Nc2ncc3nc(CCc4ccccc4)c(=O)n(C4CC4)c3n2)c1	none (no result: Marburg entry inh, SARS PLP yeast, HCV inh, Lassa entry inh, HCMV inh)
CCC(C)NS(=O)(=O)c1ccc(N2CCCCS2(=O)=O)cc1 (stereo not given)	Lassa entry inh inconclusive (no result: Marburg entry inh, SARS PLP yeast, HCV inh)
CCOC(=O)c1sc(NC(=O)c2ccc(C)s2)cc1C	HCV inh inconclusive, Lassa entry inh inconclusive
CCOC(=O)c1sc(NC(=O)Nc2ccccc2)cc1C	Marburg entry inh 16.4µM, HCV inh inconclusive, Lassa entry inh 14.1µM
Cc1cc(C(=O)Nc2ccc(N3CCCC3)c(Cl)c2)ccc1[N+](=O)[O-]	Marburg entry inh inconclusive, HCV inh inconclusive
Cn1ccnc1Sc1cc(NCCCO)c([N+](=O)[O-])c2nonc12	Marburg entry inh inconclusive, HCV inh 10µM, Lassa entry inh inconclusive, FMDV antiviral 25µM
C#CCCOC(=O)N1C2=NC3=C(C(=O)N(Cc4ccc5c(c4)OCO5)C3=O)C3N(C)c4ccccc4[C@]23C[C@H]1CO (stereo not given in full)	Lassa entry inh inconclusive (no result: SARS PLP yeast, HCV inh, FMDV antiviral, HCMV inh)
NNc1nc(-c2ccccc2)cc(-c2ccccc2)n1	HCV inh 13µM (no result: Marburg entry inh, Lassa entry inh)
O=C(OCc1ccccc1F)c1ccc2c(c1)-c1ccccc1C2=O	Lassa entry inh 2.1µM
CCOC(=O)c1cnn2c(C)cc(-c3ccccc3)nc12	HCV inh 10µM
O=C(CNc1cccc2ccccc12)N/N=C/c1cccc(Oc2ccccc2)c1	HCMV inh -61
Cc1cc(NC(=O)Nc2cccc(Cl)c2)n(-c2ccccn2)n1	Marburg entry inh inconclusive, HCV inh 11.2µM
Cc1cccc(CNC(=O)C2CCN(S(=O)(=O)c3ccc4c(c3)CCCN4C(=O)C3CCC3)CC2)c1	FMDV antiviral inconclusive (no result: Marburg entry inh, SARS PLP yeast, HCV inh)
CC(C)c1nc(NCc2ccccc2)c(C#N)c2c1CCCC2	none
COC(=O)[C@@]1(Cc2ccc(OC)cc2)[C@H]2c3cc(C(=O)N4CCCC4)n(Cc4ccc(S(C)(=O)=O)cc4)c3C[C@H]2CN1C(=O)c1ccccc1	HCMV inh -66 (no result: Marburg entry inh, SARS PLP yeast, HCV inh, Lassa entry inh)
Cc1cc(NC(=O)c2ccc(F)cc2)n(-c2ccccn2)n1	HCV inh 8.91µM, Lassa entry inh inconclusive
CCN(C(=O)c1cnc(N2CCOCC2)c2ccccc12)c1cc(C)ccc1C	Lassa entry inh 5µM (no result: Marburg entry inh, SARS PLP yeast, HCV inh)
Cc1cc2c(cc1C)NC(CC(=O)NCc1ccccc1)C(=O)N2 (stereo not given)	HCV inh inconclusive, Lassa entry inh inconclusive, HCMV inh -109
COc1cc(NC(=O)CSc2nc3nc(C)c(Cc4ccccc4)c(C)n3n2)cc(OC)c1OC	FMDV antiviral inconclusive (no result: Marburg entry inh, SARS PLP yeast, HCV inh)
CCc1ccc(OCC2c3cc(OC)c(OC)cc3CCN2C(=O)Cc2ccc(OC)c(OC)c2)cc1 (stereo not given)	Lassa entry inh inconclusive (no result: Marburg entry inh, SARS PLP yeast, HCV inh)
O=c1c2oc3ccccc3c2n(Cc2ccccc2Cl)c(=O)n1Cc1ccc2c(c1)OCO2	none (no result: Marburg entry inh, SARS PLP yeast, HCV inh)
COc1cc(/C=C/C(=O)c2c(O)n(CCc3ccccc3)c(=O)[nH]c2=O)ccc1O	Marburg entry inh inconclusive, Lassa entry inh inconclusive, HCMV inh -97.4
O=[N+]([O-])c1cccc(S(=O)(=O)Nc2nc3ccccc3nc2Nc2cccc(S(=O)(=O)N3CCCCC3)c2)c1	HCV inh 10µM, FMDV antiviral inconclusive, HCMV inh -100 (no result: Marburg entry inh, Lassa entry inh)
